From PubChem
In the library only some 32% were active in any assay of this set; here they are far more common.
CYP2C9 act – increases human cytochrome P450 2C9 activity. recombinant CYP2C9, luciferin-H conversion, luminescence; hits give high values; factor 1 = untreated enzyme, 0 = blocked. AID 1024. actives 1.4% (n = 96,000). activation factor at 5 µM;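 active = activation factor of 2 or more for CYP2C9 at a 5 µM dose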;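 also: 0 = sulfaphenazole-blocked wells and 1 = vehicle-only wells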
Target sequence (P11712 whole entry, looked up): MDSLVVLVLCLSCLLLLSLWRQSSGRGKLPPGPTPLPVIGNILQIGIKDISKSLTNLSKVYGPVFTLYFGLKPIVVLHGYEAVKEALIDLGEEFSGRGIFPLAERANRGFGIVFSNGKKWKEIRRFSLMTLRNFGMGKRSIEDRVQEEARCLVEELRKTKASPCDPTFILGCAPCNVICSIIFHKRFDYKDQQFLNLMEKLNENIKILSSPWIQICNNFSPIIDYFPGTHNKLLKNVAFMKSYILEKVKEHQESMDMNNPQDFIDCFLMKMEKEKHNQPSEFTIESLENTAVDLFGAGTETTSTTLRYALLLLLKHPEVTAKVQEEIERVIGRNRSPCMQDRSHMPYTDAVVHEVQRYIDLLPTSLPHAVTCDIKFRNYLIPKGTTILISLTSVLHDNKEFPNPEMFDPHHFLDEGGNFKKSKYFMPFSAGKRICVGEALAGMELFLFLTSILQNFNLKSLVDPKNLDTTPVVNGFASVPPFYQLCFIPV
PostGolgi ctrl – growth of the yeast control strain, post-Golgi counter-screen; efflux-deficient yeast background strain, growth absorbance A615, 16 h; inhibition, % at 10 µM; actives 5% (n = 98,000)
CYP2C9 inhib – blocks human cytochrome P450 2C9. P11712. CYP2C9 Supersomes, luciferin-H conversion, luminescence. inhibition, % at 5 µM. actives 20% (n = 96,000);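 active = blocking of liver enzyme CYP2C9 beyond about 50% at 5 µM, limit read from the data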
CYP2C19 inh – human CYP2C19 inhibition | actives 21% (n = 96,000) | inhibition, % at 5 µM | CYP2C19 Supersomes, luciferin-H EGE luminescence, 30 min | P33261 | AID 778;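 active = CYP2C19 inhibition above a set limit at 5 µM in the primary screen, cut at about 50% in these data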;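 also: plate controls were negative control wells for no effect and 2.5 mM tranylcypromine positive control for full effect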
PostGolgi yeast – growth inhibition of a yeast mutant, post-Golgi transport screen; post-Golgi transport phenotypic cell assay; inhibition, % at 10 µM; actives 0.9% (n = 98,000);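 also: yeast cells grown in 1536-well plates; yeast grown about 18 h at 30C before absorbance read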
CYP2C19 act – increases human CYP2C19 enzyme activity; P33261; recombinant CYP2C19, luciferin-H EGE luminescence; hits give high values; 0 = fully inhibited enzyme, 1 = untreated enzyme; activation factor at 5 µM; 96,000 tested, under 10 active;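 active = activation factor of at least 2 at 5 µM in the primary screen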;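 also: 0 = wells with 2.5 mM tranylcypromine and 1 = vehicle-only wells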
Active calls of the source: *; / = no result shown. Rule as the data show it, unless noted: active = inhibition above about 30%; inactive = the rest.

SMILES | CYP2C9 act | PostGolgi ctrl | CYP2C9 inhib | CYP2C19 inh | PostGolgi yeast | CYP2C19 act
CCc1nc(C)cc(N)c1OCc1ccccc1 | 1 | 7 | 1 | 4 | -5 | 1
COc1ccccc1N(CN1C(=O)c2ccccc2C1=O)C(=O)c1cccnc1 | 0.8 | -4 | 22 | 32 | -8 | 0.7
O=C1c2ccccc2S(=O)(=O)N1Cc1cc(=O)n2ccsc2n1 | 0.9 | 9 | 5 | 6 | -1 | 0.9
Cc1cccc2cc(COC(=O)C(C)C)c(=O)[nH]c12 | 1.1 | -1 | -5 | 12 | -8 | 0.9
COC(=O)C1=C(C)N(C)C(=O)NC1c1ccc(C)cc1 (stereo not drawn) | 0.7 | 3 | 29 | 54* | 2 | 0.5
CCN1C(=O)NC(c2cc(Br)ccc2OC)C(C(=O)OC)=C1C (stereo not drawn) | / | 13 | / | / | 3 | /
Cc1cc(C)nc(Nc2ccc(C(=O)O)cc2)n1 | 1 | -6 | 2 | 0 | -1 | 1
CCOC(=O)c1c(C)[nH]c(C(=O)OCc2c(C)noc2C)c1C | 0.2 | 23 | 80* | 50* | 5 | 0.5
N/C(=N\OC(=O)c1cccc(F)c1)c1ccccc1 | 1 | 6 | -3 | 0 | -2 | 1
O=C(Oc1ccc(-c2nnco2)cc1)N(c1ccccc1)c1ccccc1 | 0.6 | 26 | 39 | 69* | -5 | 0.3
CN1CCN(c2ccccc2NC(=O)c2ccc(-c3ccc(Cl)cc3Cl)o2)CC1 | 0.5 | 29 | 47 | 27 | -13 | 0.7
Clc1ccccc1-c1nc2ccccc2c2nncn12 | 0.8 | 2 | 16 | 62* | 3 | 0.4
Cc1cc2cc(C=O)c(Cl)nc2cc1C | 0.9 | 10 | 7 | 6 | 3 | 0.9
Cc1nnc(SCc2nnc(-c3ccc(Cl)cc3)o2)n1-c1ccccc1 | 0.5 | / | 46 | 60* | / | 0.4
COC(=O)c1cc2c([nH]c3ccccc32)c(C)n1 | 1 | 1 | -3 | 62* | -3 | 0.4
N#Cc1ccccc1NC(=O)Nc1cccc(Cl)c1 | 1.1 | -1 | -6 | 5 | 3 | 1
Cc1cc(C)c(NC2=NCC(=O)N2C2CCCCC2)c(C)c1 | 0.2 | 11 | 85* | 90* | -2 | 0.1
CCNC(=O)CC1C(=O)N(c2ccc(C)cc2)C(=O)N1Cc1ccccn1 (stereo not drawn) | 1 | 28 | 4 | 4 | -5 | 1
CCNC(=S)NNC(=O)c1cc(-c2ccc(OCC)cc2)nc2ccccc12 | 0.2 | -4 | 79* | 43 | -12 | 0.6
COc1ccccc1OCc1csc(NC(=O)c2ccco2)n1 | 1 | 2 | 3 | 39 | 2 | 0.6
COC(=O)c1ccc(-n2cnc(Cl)n2)c(F)c1 | 1 | 11 | 5 | 5 | -3 | 0.9
CN(Cc1ccccc1)S(=O)(=O)c1cccs1 | 0.7 | 9 | 29 | 98* | 4 | 0
COc1cccc(-c2nnn(CC(=O)Nc3cc(OC)c(NC(=O)c4ccco4)cc3OC)n2)c1 | 0.5 | 6 | 54* | 35 | 7 | 0.7
COc1ccc(NC(=O)C2CCN(S(=O)(=O)c3cccc4cccnc34)CC2)cc1 | 1.5 | 12 | -53 | 9 | -4 | 0.9
CCOc1ccc(C(C)=O)cc1COC(=O)C1=COCCO1 | 0.5 | 8 | 47 | 64* | 12 | 0.4
SMILES | CYP2C9 act | PostGolgi ctrl | CYP2C9 inhib | CYP2C19 inh | PostGolgi yeast | CYP2C19 act
CCc1nc(SCC(=O)Nc2sc(C)c(C)c2C(=O)OC)c2ccccc2n1 | 0.5 | 5 | 54* | 14 | 3 | 0.9
Cc1cc(C=O)c(C)n1-c1ccc(N2CCCC2)c([N+](=O)[O-])c1 | 0.6 | 18 | 44 | 70* | 1 | 0.3
CS(=O)(=O)N(CC(=O)N1CCCC1)c1cccc(Cl)c1 | 0.9 | 4 | 6 | 57* | 1 | 0.4
N#Cc1cc(C(=O)c2cc(Br)ccc2O)cn(C2CCCCC2)c1=O | 1.1 | 8 | -13 | -13 | 10 | 1.1
Cc1c(CN2CCN(c3cccc(C(F)(F)F)c3)CC2)c(=O)n(-c2ccccc2)n1C | 0.9 | 0 | 9 | 49 | -6 | 0.5
CC(C)CCNC(=O)C1CCC(=O)N1C(C)C (stereo not drawn) | 1.2 | 23 | -16 | -20 | 18 | 1.2
CCOC(=O)c1oc2cc(C)cc(O)c2c(=O)c1-c1csc(C)n1 | 1.3 | 3 | -28 | 4 | 4 | 1
Cc1ccc(C(=O)/C=C/c2ccc(Br)cc2)o1 | 0.9 | 9 | 8 | 13 | -5 | 0.9
O=C1Nc2ccc(S(=O)(=O)N3CCCC3)c3ccc(S(=O)(=O)N4CCCC4)c1c23 | 1.1 | 7 | -6 | -7 | -2 | 1.1
C=CC(=O)Nc1ccc(Br)cc1 | 1 | 16 | 0 | -7 | 4 | 1.1
O=C(CN(Cc1ccccc1Cl)C(=O)c1ccc(CN2CCOCC2)o1)NCC1CCCO1 (stereo not drawn) | 1 | 6 | 1 | 0 | 5 | 1
CCC1c2ccc(C)n2CCN1C(=O)Nc1ccc(F)cc1 (stereo not drawn) | 0.8 | 4 | 15 | 28 | 13 | 0.7
CC(C)C(=O)NC(=S)Nc1ccccc1C(=O)Nc1ccccc1 | 1 | 19 | 5 | 4 | -2 | 1
COc1ccc(S(=O)(=O)N2CCN(c3cccc(C)c3C)CC2)cc1 | 0.1 | 35* | 88* | 97* | -10 | 0
CCOc1cc(C(=O)Nc2c3c(nn2C(C)(C)C)CS(=O)C3)cc(OCC)c1OCC (stereo not drawn) | / | -4 | / | / | -3 | /
O=c1c(/C=C(\O)c2ccccc2)nc2ccccc2n1-c1ccccc1 | 0.7 | 30* | 34 | 46 | -10 | 0.5
CCN(CC)C(=O)C1CCCN(C(=O)Nc2ccc3nsnc3c2)C1 (stereo not drawn) | 0.8 | -2 | 25 | 59* | -2 | 0.4
CSc1nc(N)nc(SCCS(=O)(=O)c2ccc(Cl)cc2)c1C#N | / | 58* | / | / | 2 | /
COc1ccc(CSc2nc(C)cc(=O)[nH]2)cc1Br | 0.6 | 17 | 42 | 71* | -5 | 0.3
Cc1cc(Cl)ccc1OCc1n[nH]c(=S)n1C1CCCCC1 | 0 | 96* | 96* | 81* | 99* | 0.2
CCOC(=O)C1CCCN(CC(O)COc2ccc(OC)cc2C(C)(C)C)C1 (stereo not drawn) | 0.4 | 7 | 56* | 46 | 1 | 0.5
CCOc1cc(/C=C2\C(=O)N(c3ccc(C(N)=O)cc3)N=C2C)ccc1OC(=O)c1cccs1 | 0.7 | 12 | 25 | 67* | -4 | 0.3
